# TROY NFkB inh – inhibitors of TROY-driven NF-kB signaling, primary screen, Q293 LMP1-TROYcd cells, NF-kB luciferase, uHTS; actives 0.98% (n = 360,000); AID 1347056, 2019; inhibition, % at 10 µM; Q293 LMP1-TROYcd NF-kB luciferase reporter, 4 h;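 active = compounds whose plate-normalised and pattern-corrected inhibition of the luciferase reporter signal at the single screening dose is 50% or more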
# EWS-Fli inh – EWS/Fli-driven NR0B1 reporter inhibitors, primary screen, A673 cells, NR0B1 luciferase, luminescence, MLPCN library; viability-normalised; inhibition, % at 12.6 µM; actives 0.67% (n = 350,000); AID 651661, 2012;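 active = mean inhibition of at least 50% after viability correction, with every replicate also passing that limit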;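 note: firefly luciferase signal divided by Alamar Blue viability fluorescence both relative to DMSO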
# TWEAK-Fn14 inh – inhibitors of TWEAK-Fn14 signaling, primary screen, luciferase reporter cells, uHTS; TWEAK-stimulated Fn14 reporter cells, luciferase luminescence, 8 h; inhibition, % at 10 µM; actives 2% (n = 360,000); in the data active = inhibition above about 50%
# EBV LMP1 NFkB – EBV LMP1-driven NF-kappaB luciferase reporter inhibitors, primary screen, cell-based, luminescence, single point. LMP1-induced NF-kappaB luciferase reporter cells. inhibition, % at 12.5 µM. actives 0.69% (n = 350,000); in the data active = inhibition above about 41%
# PAX8 reporter – inhibitors of PAX8-driven TPO luciferase reporter, primary screen, RMG-I cells, single concentration. actives 1.2% (n = 360,000). SteadyGlo, 24 h. inhibition, % at 12.6 µM;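 active = mean replicate inhibition at least 60% with every replicate also reaching 60%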;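 note: luciferase light reporting Pax8 driven TPO promoter activity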
# LGR2 inh – inhibitors of bursicon-induced LGR2 CRE-luciferase signal, primary screen, cell-based, HEK293, CRE-luciferase reporter, bursicon stimulation | Drosophila bursicon receptor LGR2 (rickets) | bursicon-stimulated, 4 h | inhibition, % at 9.99 µM | actives 0.35% (n = 380,000) | AID 720647, 2013;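 active = drop in luminescence signal, shown as inhibition above about 50% in the replicate tests, limit read from the data, passing the limit was not always enough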;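 note: agonist challenge used bursicon conditioned medium at about half maximal strength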
# A number is an active result; . = inactive; ? = inconclusive; / = no result shown; ! = not confirmed by another sample. Most compounds without a hit are left out; they make up all but 3.1% or so of the library.
SMILES,TROY NFkB inh,EWS-Fli inh,TWEAK-Fn14 inh,EBV LMP1 NFkB,PAX8 reporter,LGR2 inh
Cc1ccc(C(=O)Oc2cc(C)n(C)c(=O)c2)cc1,.,/,54,.,/,/
N#CC(C#N)=C1C=CC=CN1/C(=C\c1ccco1)C(=O)c1ccc(-c2ccccc2)cc1,.,/,88.5,.,92.4,.
O=C(CNC(=O)c1ccccc1Cl)c1ccccc1,.,.,.,.,.,.
C[C@H](O)C#Cc1cnc2c(c1)C(=O)N([C@@H](C)CO)C[C@@H](C)[C@H](CN(C)Cc1ccc(-c3ccccc3)cc1)O2,/,.,/,/,72,.
C[C@@H]1CCCCO[C@H](CN(C)Cc2ccc(C(F)(F)F)cc2)[C@H](C)CN([C@@H](C)CO)C(=O)c2cc(NC(=O)Nc3ccc4c(c3)OCO4)ccc2O1,/,.,/,/,84,.
C[C@@H]1CN([C@H](C)CO)C(=O)c2cc(NC(=O)Nc3ccc(F)cc3)ccc2O[C@@H](C)CCCCO[C@H]1CN(C)S(=O)(=O)c1cccs1,.,.,.,.,68!,.
C[C@@H]1CN([C@H](C)CO)C(=O)c2cccc(NS(=O)(=O)c3ccc(Cl)cc3)c2O[C@H]1CN(C)C(=O)Nc1ccc(C(F)(F)F)cc1,/,.,/,/,/,.
CC(NC(=O)OC(C)(C)C)C(=O)Oc1cc2oc(=O)cc(-c3ccccc3)c2cc1Cl (stereo not drawn),.,/,71,.,/,/
Cn1nc([N+](=O)[O-])nc1Sc1nnc(-c2ccccc2)o1,.,/,68.6,.,/,.
CO[C@@H]1CN(C)C(=O)c2ccc(NC(=O)C3CC3)cc2OC[C@H](C)N(C(=O)Cc2ccccn2)C[C@@H]1C,/,.,/,/,.,.
Cc1ccnc(NC(=O)CCC(=O)c2cccs2)c1,68.0,77.6,91.7,59.2,?,88.8
CN(C)S(=O)(=O)c1ccc(Nc2nc(C3CC3)nc3c2nnn3Cc2ccccc2Cl)cc1,.,/,87.4,.,66.9,.
CC(C)C#Cc1ccc2c(c1)O[C@@H](CN(C)C(=O)NC(C)C)[C@@H](C)CN([C@@H](C)CO)S2(=O)=O,/,.,/,/,.,.
COc1ccc(-c2cn(CC[C@H]3CC[C@@H](NC(=O)Cc4ccccn4)[C@@H](CO)O3)nn2)cc1,/,.,/,/,88,.
C[C@@H]1CN([C@@H](C)CO)C(=O)c2cc(NC(=O)Nc3cccc4ccccc34)ccc2O[C@H]1CN(C)Cc1ccc(C(F)(F)F)cc1,/,.,/,/,/,.
COc1ccc(NC(=O)Nc2ccc3c(c2)C(=O)N([C@@H](C)CO)C[C@@H](C)[C@H](CN(C)Cc2ccc(C(=O)O)cc2)OCCCC[C@H](C)O3)cc1,/,.,/,/,.,.
CN(C)S(=O)(=O)c1cccc(NC(=O)CSc2ncnc3ccccc23)c1,.,.,64,.,.,.
Cc1ccc(CN2C(=O)CCC2C(=O)NCCCN2CCC(C)CC2)cc1 (stereo not drawn),.,/,.,50,/,/
COc1cccc(-c2nnc3sc(C4CCCCC4)nn23)c1,52,/,64,45,/,/
C[C@@H](NC(=O)C[C@@H]1CC[C@@H]2[C@H](COC[C@H](O)CN2Cc2cc(F)ccc2F)O1)c1ccccc1,/,.,/,/,68,.
C[C@H](CO)N1C[C@H](C)[C@@H](CN(C)Cc2ccc(C(F)(F)F)cc2)Oc2c(NC(=O)CCCCCC(=O)Nc3ccccc3N)cccc2C1=O,/,/,/,/,69,.
CCOC(=O)c1cc(NC(=O)N(C(C)C)C2CCCCC2)c(C)nc1C,.,.,.,.,.,.
Cc1noc(C)c1NC(=O)N(C)C[C@H]1OCCCC[C@@H](C)Oc2ccc(NS(=O)(=O)c3cccs3)cc2C(=O)N([C@H](C)CO)C[C@H]1C,/,.,/,/,.,.
Cc1ccc(CNC(=O)CN(CCc2ccccc2)S(C)(=O)=O)cc1,.,.,.,.,.,.
C[C@H]1CCC/C=C/[C@@H]2C[C@H](O)C[C@H]2[C@H](O)[C@H](S(=O)c2ccc(O)cc2)CC(=O)O1 (stereo partly drawn),.,66,.,.,111,/
SMILES,TROY NFkB inh,EWS-Fli inh,TWEAK-Fn14 inh,EBV LMP1 NFkB,PAX8 reporter,LGR2 inh
C[C@H](CO)N1C[C@H](C)[C@H](CN(C)Cc2ccc(Cl)c(Cl)c2)Oc2ccc(NS(=O)(=O)c3cn(C)cn3)cc2C1=O,/,.,/,/,.,.
CC(C)(O)c1cn([C@@H]2C[C@@H]3O[C@@H](CO)CC[C@@H]3O[C@@H]2CCc2ccc(-c3cccnc3)cc2)nn1,/,.,/,/,.,/
Cc1cc(O)c(C(C)C)cc1C1(c2cc(C(C)C)c(O)cc2C)OC(=O)c2ccccc21,85,.,97,.,89,70
COc1ccc(NC(=O)Nc2cccc3c2O[C@H](CN(C)S(=O)(=O)c2cn(C)cn2)[C@H](C)CN([C@H](C)CO)C3=O)cc1,/,.,/,/,/,.
O=C(/C=C/c1ccco1)NCCc1ccccc1,.,.,.,.,.,.
CC(=O)N1[C@H](C(=O)NCc2ccccc2F)[C@@H](CO)[C@@H]2Cn3c(cccc3=O)[C@@H]21,/,.,/,/,.,.
Oc1ccccc1C1OCC2(CO1)COC(c1ccccc1O)OC2 (stereo not drawn),.,.,.,.,.,.
CC(C)C(NC(=O)CSCc1ccc([N+](=O)[O-])cc1)C(C)C,.,77.6,.,.,.,.
COCC(=O)Nc1ccc2c(c1)[C@H]1C[C@@H](CC(=O)OC)O[C@H](CO)[C@H]1O2,/,.,/,/,.,.
O=C(CC(F)(F)F)N1C[C@@H]2[C@H](c3ccccc31)[C@H](CO)N2C(=O)CN1CCOCC1,/,.,/,/,.,.
COc1ccccc1C#Cc1ccc2c(c1)O[C@H](CN(C)Cc1cccnc1)[C@H](C)CN([C@@H](C)CO)S2(=O)=O,/,.,/,/,87,.
COc1cccc(NC(=O)N[C@H]2C=C[C@@H](CC(=O)NCc3ccccn3)O[C@H]2CO)c1,/,.,/,/,.,.
CCC(=O)N1CC2(C1)[C@H](c1ccccc1)[C@H](CO)N2CCC(F)(F)F,/,.,/,/,.,.
COc1ccc2c3c([nH]c2c1)[C@@H](CO)N(C)CC31CN(C(=O)NC(C)C)C1,/,.,/,/,/,.
Cc1[nH]n2c(=O)cc(-c3ccc([N+](=O)[O-])cc3)nc2c1-c1ccccc1,.,/,.,.,.,/
CN(C)S(=O)(=O)c1cccc(-c2nn(-c3ccccc3)cc2/C=C(\C#N)c2nc3ccccc3[nH]2)c1,.,/,.,.,.,.
C[C@H](CO)N1C[C@H](C)[C@@H](CN(C)S(=O)(=O)c2ccc(-c3ccccc3)cc2)OCc2cn(nn2)CCCC1=O,.,.,.,.,76!,.
CCCNC(=O)C[C@@H]1CC[C@@H]2[C@H](COc3ccc(NC(=O)CCC)cc3C(=O)N2C)O1,/,.,/,/,.,.
CC1CCCCC1NC(=O)CN1C(=O)CSc2cc(S(=O)(=O)N3CCCCCC3)ccc21 (stereo not drawn),.,.,.,.,85,/
CCCCCCCC[n+]1cccc2c3ccccc3ccc21,54,.,83,.,82,.
C[C@@H]1CN([C@@H](C)CO)C(=O)c2cccc(NS(=O)(=O)c3cccs3)c2O[C@@H]1CN(C)S(=O)(=O)c1ccccc1,/,.,/,/,/,.
Nc1nc2ccccc2cc1C(=O)NCCCCc1ccccc1,.,/,53,/,/,/
CCS(=O)(=O)Nc1ccc2c(c1)C(=O)N(C)[C@@H]1CC[C@H](CC(=O)N3CCN(C)CC3)O[C@@H]1CO2,/,.,/,/,.,.
Cc1ccsc1/C=N/NC(=O)c1ccncc1,.,.,.,.,.,.

# Assay outcomes deposited in PubChem by several laboratories.
